Reference: PubChem BioAssay (NCATS)
Active and inactive are the calls of the source. The rule behind the calls is not given here.

Assay: qHTS assay for small molecule activators of the human pregnane X receptor (PXR) signaling pathway (AID 720659)
Settings: DPX-2 HepG2 CYP3A4-luciferase, 24 h; series mostly up to 92.3 µM

Compound | outcome
Brc1ccccc1 | inactive
C=C(C)C#N | inactive
CCSC(=O)Cl | inactive
Nc1c(Cl)c(Cl)nc(C(=O)O)c1Cl | inactive
CC(C)(C)OOC(C)(C)C | inactive
C=C(C)C(=O)OCC1CO1 (stereo not drawn) | inactive
Cc1ccc([N+](=O)[O-])cc1C | inactive
O=[N+]([O-])c1ccc(Cl)c(Cl)c1 | inactive
C=CC(=C)C | inactive
Cc1ccc2ccccc2c1 | inactive
Nc1ccccc1Cl | inactive
Clc1ccc2ccccc2c1 | inactive
OCC1CO1 (stereo not drawn) | inactive
C=CCOC(=O)c1ccccc1N | inactive
C=CC(N)=O | inactive
CCN(CC)c1ccccc1 | inactive
N#CCCCl | inactive

Compound | outcome
O=NN(CCO)CCO | inactive
Cc1ccccc1N | inactive
C=CCOC(C)=O | inactive
CCCC(=O)Cl | inactive
O=C(Cl)/C=C/C(=O)Cl | inactive
C=C(Cl)Cl | inactive
ClCBr | inactive
COc1ccc(C=O)cc1OC | inactive
C=CC(=O)OCC | inactive
c1nc[nH]n1 | inactive
c1ccc2c(c1)CCCC2 | inactive
CCCSC(=O)Cl | inactive
Clc1cccc(C(Cl)(Cl)Cl)n1 | inactive
O=NN(c1ccccc1)c1ccccc1 | inactive
C1CCC2CCCCC2C1 (stereo not drawn) | inactive
CC(O)CCl (stereo not drawn) | inactive
